High-throughput results as filed in PubChem BioAssay.
This is a sample that favours compounds with a hit; in the whole collection about 7% have one here.
AHR activator: AHR activators, primary screen, cell-based, luminescence, luciferase reporter, human; activation, % at 5 µM; AHR-responsive luciferase reporter cells; 320,000 tested, 2.5% active; Aryl hydrocarbon receptor (Homo sapiens), P35869; AID 2796, 2010; in the data active = activation above about 47%;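 note: 0% = vehicle wells and 100% = reference agonist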
rCAG binder: binders of r(CAG) RNA repeats, primary screen, biochemical, fluorescence. r(CAG) RNA repeat, TO-PRO-1 dye displacement fluorescence. inhibition, % at 3 µM. 370,000 tested, 1.3% active. AID 651821, 2012;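 active = inhibition above the plate cutoff, the mean of all test compounds on that plate plus 3 SD, cut at about 35% in these data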;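 note: 0% = DMSO alone and 100% = 100 µM mitoxantrone as full dye displacement; higher means more dye released from RNA so lower well fluorescence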
KLK7 zymogen act: proKLK7 zymogen activators, primary screen, biochemical, fluorescence intensity; Kallikrein-7 (Homo sapiens), P49862; purified proKLK7, EDANS-DABCYL substrate fluorescence; 100% is mature enzyme control, 0% vehicle; activation, % at 7 µM; 370,000 tested, 0.9% active; AID 652039, 2013;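 active = activation above the mean of all tested compounds plus 3 SD, computed per campaign excluding outliers beyond control limits, cut at about 13% in these data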
ADAM17 inh: ADAM17 inhibitors, primary screen, biochemical, QFRET; Disintegrin and metalloproteinase domain-containing protein 17 (Homo sapiens), P78536; recombinant ADAM17, EDANS/DABCYL FRET peptide cleavage; inhibition, % at 6.95 µM; 370,000 tested, 0.83% active; AID 720648, 2013;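 active = inhibition above the mean of compounds lying between control limits plus 3 SD, set per campaign, cut at about 8.5% in these data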;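 note: 0% = DMSO-only wells as the low control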
Target sequence (P78536 215-824 limits assumed): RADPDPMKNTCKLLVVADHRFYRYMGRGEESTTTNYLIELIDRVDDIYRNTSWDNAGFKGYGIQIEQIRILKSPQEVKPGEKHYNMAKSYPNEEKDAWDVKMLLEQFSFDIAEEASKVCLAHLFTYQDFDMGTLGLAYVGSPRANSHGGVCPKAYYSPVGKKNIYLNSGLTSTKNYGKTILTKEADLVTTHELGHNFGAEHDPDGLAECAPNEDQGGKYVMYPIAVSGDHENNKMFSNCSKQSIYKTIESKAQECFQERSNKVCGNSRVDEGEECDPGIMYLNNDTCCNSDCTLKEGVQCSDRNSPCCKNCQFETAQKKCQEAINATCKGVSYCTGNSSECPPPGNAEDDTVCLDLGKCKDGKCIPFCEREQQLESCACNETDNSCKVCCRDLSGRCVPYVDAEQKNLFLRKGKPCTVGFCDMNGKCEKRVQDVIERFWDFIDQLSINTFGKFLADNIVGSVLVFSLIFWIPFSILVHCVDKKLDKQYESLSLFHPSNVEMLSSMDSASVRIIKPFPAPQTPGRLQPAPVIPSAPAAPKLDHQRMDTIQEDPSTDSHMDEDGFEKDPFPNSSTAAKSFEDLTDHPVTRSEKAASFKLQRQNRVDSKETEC
GRIN3A LBD mod: binders of NR3A ligand-binding domain, primary screen, biophysical, differential scanning fluorimetry, uHTS; Glutamate receptor ionotropic, NMDA 3A (GRIN3A) ligand-binding domain; NR3A LBD differential scanning fluorimetry, Tm shift; 0% = protein alone, 100% = glycine-bound protein; Tm shift relative to glycine control, % at 25 µM; 340,000 tested, 2.5% active; AID 1259313, 2017;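 active = melting temperature shift of at least 10% of the positive control shift, at one fixed dose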
ADAM10 inh: human ADAM10 inhibitors, primary screen, biochemical, QFRET, HTS; inhibition, % at 7 µM; AID 720582, 2013; 370,000 tested, 0.62% active; Disintegrin and metalloproteinase domain-containing protein 10 (Homo sapiens), O14672; recombinant ADAM10, EDANS/DABCYL FRET peptide cleavage, 3 h;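 active = inhibition above a per-campaign cutoff equal to the mean of compounds falling between control-based bounds plus 3 SD, cut at about 20% in these data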;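 note: 0% = DMSO wells while the 100% control is not disclosed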
proKLK7 act conf: proKLK7 zymogen activators, confirmation, biochemical, fluorescence intensity, triplicate; shares compounds with KLK7 zymogen act; purified proKLK7, EDANS-DABCYL substrate fluorescence; scaled: vehicle 0, mature enzyme 100; activation, % at 7 µM; 3,200 tested, 68% active; AID 686949, 2013;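 active = activation, as change over the incubation, above the mean of all tested compounds plus 3 SD, cut at about 13% in these data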
EDANS interfere: EDANS-DABCYL substrate optical interference, artefact control for kallikrein-7 zymogen activator project, biochemical, fluorescence intensity, high throughput; shares compounds with KLK7 zymogen act; no enzyme, 4 h; solvent 0%, active enzyme control 100%; activation, % at 7 µM; 3,200 tested, 80% active; AID 686952, 2013;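 active = activation above the all-compound mean plus 3 SD, ignoring values outside control-based bounds, cut at about 4.8% in these data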;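 note: value is the 4 h activation minus the activation read at time zero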
EDANS interf: counter-screen for kallikrein-7 activators: EDANS-DABCYL interference, dose response | shares compounds with KLK7 zymogen act | EDANS-DABCYL peptide fluorescence interference, no enzyme | EC50, µM | 250 tested, 20% active;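 active = compounds that raise the fluorescence signal in this interference counterscreen, with EC50 at or below 10 µM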;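 note: intact quenched peptide substrate alone read at 355 nm excitation and 520 nm emission; signal is fluorescence gain from T0 to T4 after four hours at room temperature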
The depositor's hits bear a star; i = inactive; . = no result shown.

SMILES | AHR activator | rCAG binder | KLK7 zymogen act | ADAM17 inh | GRIN3A LBD mod | ADAM10 inh | proKLK7 act conf | EDANS interfere | others
Cc1cc(C)cc(OCC(=O)Nc2ccc(F)cc2)c1 | -1.3 | 5.0 | 0.2 | 5.5 | -1.0 | 5.1 | . | .
N#Cc1c(N)n(CCOC(=O)c2cccc([N+](=O)[O-])c2)c2nc3ccccc3nc12 | 3.1 | 16.4 | 83.3* | -50.6 | 1.4 | -180.8 | 91.5* | 88.1*
CCOC(=O)CSc1nc(N)c(C#N)c(-c2ccc(OCC)cc2)c1C#N | -2.3 | 2.9 | 12.9* | -8.0 | -35.2 | -17.6 | -52.7 | -63.7
CC1(C)Nc2ccccc2C(=O)N1NS(=O)(=O)c1ccccc1 | 1.4 | -0.6 | 75.3* | -248.6 | -1.0 | i | 46.2* | 41.9*
Cc1cc(=O)oc2cc(OC(=O)c3ccco3)ccc12 | . | 1.5 | 459.2* | i | -1.0 | i | 728.9* | 769.0*
CN(C)CCCn1c(N)c(S(=O)(=O)c2ccccc2)c2nc3ccccc3nc21 | -4.2 | -5.0 | 68.6* | i | -2.3 | i | -35.0 | -48.2
CC(=O)Nc1ccc(S(=O)(=O)N2CCSC2c2ccc(Cl)cc2)cc1 (stereo not given) | 8.4 | 1.6 | -0.4 | 0.7 | -5.8 | 5.5 | . | .
CC(=O)Nc1cc(C(=O)OCC(=O)c2ccccc2)ccc1C | 8.5 | -1.8 | -0.7 | 5.4 | 2.7 | -3.0 | . | .
O=c1c2ccccc2n(Cc2ccco2)n1[C@@H](Cc1ccccc1)Cn1cc(-c2ccc(-c3ccccc3)cc2)nn1 | . | 15.5 | -9.8 | -9.8 | . | -57.1 | . | .
NS(=O)(=O)c1ccc(NC(CNS(=O)(=O)c2ccccc2)c2ccccc2)cc1 (stereo not given) | 1.7 | 7.5 | 0.0 | -5.0 | -7.0 | -5.4 | . | .
O=[n+]1cc(-c2cc3ccccc3o2)n([O-])c2c1CCCC2 | 10.7 | -1.4 | 14.9* | -45.1 | -2.8 | -162.4 | 12.4 | 17.8*
COc1cc(OC)c(/C=N/n2c(C)nnc2C)c(OC)c1 | -0.9 | 4.0 | 16.2* | -0.4 | -7.9 | -0.5 | 2.0 | 3.0
Cc1ccc2c(c1)c1c3n2CCN=C3CCC1 | 45.0 | 1.9 | 30.0* | -12.2 | -1.2 | -65.4 | 2.9 | 9.7*
CN(C)c1ccc(C(=O)NC2CCCCN(Cc3cccc(Cl)c3)C2=O)cc1 (stereo not given) | . | 0.4 | 1.4 | 1.2 | . | -1.2 | . | .
COC1CCN(C(=O)c2ccc3oc(Cc4ccc(Cl)cc4)nc3c2)CC1 | 2.3 | -6.5 | 0.2 | 0.1 | -0.8 | -4.9 | . | .
COc1ccc(N2CCN(CCCNC(=O)CCc3ccc(F)cc3)CC2)cc1 | . | 2.6 | 0.2 | -2.5 | . | 0.3 | . | .
Fc1ccc(CSc2ccc(-c3cccs3)nn2)cc1 | -6.7 | -4.8 | 0.5 | -1.5 | 1.4 | -7.9 | . | .
COc1ccc2c3c([nH]c2c1)[C@H]1C[C@H]2[C@H](C[C@@H](O)[C@H](OC)[C@H]2C(=O)O)CN1CC3 | 0.7 | 3.5 | 40.0* | -275.2 | 3.3 | i | 7.9 | 10.7*
Nc1ccc2nc(-c3cc(Cl)c(N)c(Cl)c3)[nH]c2c1 | 39.0 | 5.0 | 23.5* | -154.0 | 11.7* | i | 20.8* | 12.8* | EDANS interf=>69.5
COc1cc2c[n+](C)c3c4ccccc4ccc3c2cc1OC | . | 12.9 | 26.2* | -330.1 | -0.3 | i | 10.5 | 16.0*
Cc1ccc2cc3cc(C(=O)NCCN4CCOCC4)oc3nc2c1 | 30.0 | -0.1 | 13.2* | -317.7 | -2.1 | i | 14.4* | 12.6*
COc1cc2c(cc1NC(=S)NC(=O)/C=C/c1ccco1)oc1ccccc12 | 11.7 | 7.7 | -0.3 | -1.1 | 1.7 | -0.5 | . | .
COc1ccc(Nc2nc(-c3ccncc3)nc3ccccc23)cc1 | 8.7 | 3.6 | -0.4 | -2.4 | -2.0 | -0.7 | . | .
O=C(CNc1cccc(C(F)(F)F)c1)N/N=C/C1CCCCC1 | 4.2 | 0.8 | -0.8 | 4.8 | -17.8 | 8.1 | . | .
Cc1c(Cc2ccccc2)c(=O)oc2cc(O)cc(O)c12 | 0.5 | 17.3 | 55.2* | -489.2 | -2.7 | i | 63.5* | 76.2*
SMILES | AHR activator | rCAG binder | KLK7 zymogen act | ADAM17 inh | GRIN3A LBD mod | ADAM10 inh | proKLK7 act conf | EDANS interfere | others
CCc1ccc(NC(=O)c2cc(S(=O)(=O)N3CCCC3)c[nH]2)cc1 | 22.8 | . | . | . | -3.1 | . | . | .
Cc1nc(-c2ccc(S(=O)(=O)Nc3cccc(S(N)(=O)=O)c3)s2)cs1 | -1.3 | 4.5 | -0.5 | -1.8 | 2.4 | -6.5 | . | .
O=C1N(CC[C@@H](O)c2ccccc2)CCC12CCC(c1ccccc1)CC2 (stereo not given in full) | . | . | . | 1.5 | . | 5.0 | . | .
COCCn1c(N)c(S(=O)(=O)c2cccs2)c2nc3ccccc3nc21 | 2.0 | 3.5 | 55.7* | i | 2.1 | i | 24.1* | 25.9*
CCCCC[n+]1cccc2c3ccccc3ccc21 | -2.2 | 6.9 | 26.4* | -347.0 | 0.5 | i | 15.7* | 17.1*
CCOC(=O)c1ccc(Oc2coc3cc(O)ccc3c2=O)cc1 | 0.5 | 1.9 | 4.2 | -132.6 | -1.8 | -339.0 | . | .
COc1ccccc1NNC(=O)c1cccnc1Oc1ccccc1 | 8.0 | -0.7 | 0.1 | 0.6 | -1.1 | 4.1 | . | .
COc1cccc(/C=C2\CC3(OC(=O)c4ccccc4)CCCN2C3)c1 (stereo not given) | . | -0.7 | 0.3 | 4.5 | . | 7.6 | . | .
CCCCC1C2C(=O)N(c3ccc(C)cc3)C(=O)C2ON1c1ccccc1 (stereo not given) | -0.3 | -0.1 | 15.2* | -3.9 | -0.2 | 0.5 | 36.0* | 34.0*
COC[C@H]1CCCN1c1ccc2c(c1)O[C@H](C)CCN(C1CC1)S2(=O)=O | . | 5.5 | 1.2 | -1.0 | . | -2.1 | . | .
C=CCNc1nc(NCc2ccccc2)c(C#N)c2c1CN(C)CC2 | 53.6* | 1.8 | 14.5* | i | 6.5 | i | 19.6* | 15.2* | EDANS interf=i
